A number with no mark means an inactive call. Activity calls are given as the source filed them.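 The calls were made as follows: active = z-score of at least 1.8 in each of two replicates, scored against plate mean and spread of sample wells; inactive = the rest.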

The assay can be described thus: viability rescue of complex I mutant cybrids, primary screen, cell-based, galactose medium, ATP luminescence (AID 1645843).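 Also: positive z means more ATP and so rescue of galactose-driven cybrid death.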 As to conditions: complex I mutant cybrid cells, 72 h, stronger effect = higher value.
As for `CCC1(CC)CC1C(=O)N1CCC(n2cc(C3CC3)nn2)CC1` (stereo not given), the z-score was -0.51. The value for `CC1CCc2c(sc3ncn(Cc4noc(C(C)C)n4)c(=O)c23)C1` (stereo not given) was -0.525; that for `NC(=O)NCc1cn(CC2CCN(C(=O)CC3CCCCCC3)CC2)nn1` was -0.605; that for `O=c1cc(-c2ccccc2Cl)nc(-c2ccc(CN3CCC[C@@H](O)C3)cc2)[nH]1` was -0.605. The value for `CCCC(C)c1nc2c(cnn2C(C)C(C)C)[nH]1` (stereo not given) was -1.01; that for `COc1ccc2c(C(=O)N(C)CCc3ccccn3)cc(-c3cnn(C)c3)nc2c1` was -0.54; that for `CCCCCC(=O)N1CCC(n2cc(C3CCCCC3)nn2)CC1` was -0.415. With `Cc1ccc2c(C(=O)N3CCCC(C#N)C3)cc(-c3cnn(C(C)C)c3)nc2c1` (stereo not given), the z-score was -0.52.

Consider `CCCC(CCC)C(=O)N1CCC(n2cc(C(C)O)nn2)CC1` (stereo not given), for which the z-score was -0.47.

For the compound `Cc1nn(C)cc1-c1ccnc(N2CCCC(c3nc4c(C)cccc4[nH]3)C2)n1` (stereo not given), the z-score was -1.2.

As to `Cc1cc(CN2CCOC(CN)C2)ccc1OC1(C(=O)O)CCSCC1` (stereo not given), the z-score was -0.415. On to `CCC(CC)(CCC#N)CNC1COC2(CCCC2)C1` (stereo not given), for which the z-score was -0.555. As for `CC(C)Cc1cn(C2CCN(C3CCCCCC3)CC2)nn1`, the figure is -0.565; as for `Cc1nn(C)c(C)c1-c1ccnc(N2CCC(c3ccccc3Cl)C2)n1` (stereo not given), -1.27. For the compound `Cc1nc(C(=O)N2CCCC(Cn3cc(-c4ccsc4)nn3)C2)cs1` (stereo not given), the z-score is -0.08. As for `CCC(CC)C(=O)N1CCC(n2cc(C(C)(C)O)nn2)CC1`, the figure is 0.875; as for `CCC(CO)n1cnc2sc3c(c2c1=O)CCCCC3` (stereo not given), 1.99. The value for `CC(C)Cc1cn(C2CCN(C(=O)C3CCCCCC3)CC2)nn1` was -0.435. The value for `O=c1c2c3c(sc2ncn1CCF)CCCCC3` was -0.535; that for `CN(CC1Cc2ccccc2O1)C(=O)Nc1nc(-c2ccccc2)ns1` (stereo not given) was 1.98. Turning to `COC(C)(C)CCCC(C)CCN1CCC(n2cc(C(C)(C)N)nn2)CC1` (stereo not given), the z-score was -0.52.

On to `Cc1nsc(NC(=O)N2CCCN(c3ccc(F)cc3)CC2)n1`, for which the z-score is -0.27. On to `Cc1occc1C(=O)Nc1ccccc1C(=O)N(C)Cc1ccccn1`, for which the z-score was -0.21. As for `O=C(C(=O)N1CCCCC1c1nc2ccc(F)cc2[nH]1)c1ccccc1` (stereo not given), the figure is 0.05. As for `CC(C)c1ncc(-c2cc(C(=O)N3CCC(C)(C)C3)c3ccccc3n2)cn1`, the figure is 2.19 (active); as for `COc1ccc(CCC(C)NC2CC(C)(C)NC(C)(C)C2)cc1` (stereo not given), -0.505.

For `O=C(CC1CCCCCC1)N1CCC(n2cc(-c3ccccn3)nn2)CC1`, the z-score is -0.34.

As to `CCCCn1nnnc1NC(=O)NC1CCN(Cc2ccncc2)CC1`, the z-score is -0.755. The value for `C1=CCC(CN2CCC(N3CCCC3)CC2)CC1` (stereo not given) was -0.58; that for `COc1cc(C)ccc1C(=O)N1CCC(Cn2cc(C3CC3)nn2)CC1` was -0.52; that for `COC(=O)c1nn(CC(=O)Nc2cnn(C)n2)c2ccccc12` was 1.92. The value for `O=C(c1cn2cccnc2n1)N1CCCC(Cn2cc(C3CCCC3)nn2)C1` (stereo not given) was -0.49; that for `CCC1(CC)CC1C(=O)N1CCC(n2cc(C3(O)CCCC3)nn2)CC1` (stereo not given) was -0.565; that for `O=C(C1CCCCCC1)N1CCC(n2cc(C3CCCCC3)nn2)CC1` was 2.69 (active).

Take `CCCCn1cc(-c2cc(C(=O)N3CCCC3)c3cccc(C)c3n2)cn1`: the z-score is 2.59 (active).

As to `CC(=O)c1cc(CC(=O)NCc2cc(F)c(F)cc2F)cs1`, the z-score was -0.01.

`C=C1C2(C(=O)N3CCC(c4ccc(F)cc4)C3)CCC(C2)C1(C)C` (stereo not given): the z-score is 0.91.

Take `CC[C@H](C)[C@H](N)C(=O)N1CCC(Cn2cc(-c3ccc(F)cc3)nn2)CC1`: the z-score was -0.33. With `CNCc1cn(C2CCN(CCC(C)CC(C)(C)C)CC2)nn1` (stereo not given), the z-score was -0.49. The value for `O=c1c2sc(-c3ccc(F)cc3)cc2ncn1Cc1nc2ccccc2[nH]1` was 0.44.

Source of the values: PubChem BioAssay.
